# PubChem BioAssay (Tox21)
# Values joined by “and” are separate entries in the source; they are usually repeats but may differ in a detail not shown here. Equal entries are not always repeated. Results filed as inconclusive are left out. Entries that show only a call come without a potency. Some structures have more than one record in an assay (separate samples or runs), and their calls can disagree. Active and inactive are the calls of the source. Unless noted, calls follow the shape of the dose curve; as a rule, active = well fitted curve in the direction sought with a large enough effect in the repeat runs; inconclusive = weak or mixed curves; inactive = no such curve, though single readings can be large; an effect the other way counts as inactive or inconclusive.
# What was measured:
# [1] = target: Progesterone receptor (Homo sapiens) (UniProt P06401); experiment: qHTS assay to identify small molecule antagonists of the progesterone receptor (PR) signaling pathway (AID 1346795; active = well fitted inhibition curve with a large enough effect in the signal ratio in the repeat runs, not every such curve was filed as active; the % refers to the signal ratio)
# Outline: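 Antagonist mode with agonist R5020 at 1 nM final and 16 hr incubation at 37C. Reporter was beta-lactamase driven by UAS in HEK293T (PR-UAS-bla), 2% charcoal-stripped serum; signal from LiveBLAzer FRET substrate, 2 hr at room temperature.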
# [2] = qHTS assay to identify small molecule antagonists of the progesterone receptor (PR) signaling pathway - cell viability counter screen (AID 1346798); also: nearly all actives have a fitted effect of over 50% in size; also: potency is read from the fitted curve at half-maximal effect
# Outline: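 Cytotoxicity read as CellTiter-Glo luminescence (30 min, room temperature) in the same wells as the beta-lactamase readout. HEK293T PR-UAS-bla cells in charcoal-stripped 2% FBS received compound and R5020, then 16 h at 37C, 5% CO2.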
# [3] = qHTS assay to identify small molecule agonists of the TGF-beta/Smad signaling pathway - cell viability counter screen (AID 1346829); also: nearly all actives have a fitted effect of over 45% in size; also: potency is read from the fitted curve at half-maximal effect
# Outline: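 Here the cytotoxicity of library compounds is measured in SBE-bla HEK 293T cells treated for 5 hr, using CellTiter-Glo added to wells already read for the beta-lactamase reporter.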
# [4] = qHTS assay to identify small molecule agonists of the TGF-beta/Smad signaling pathway (AID 1346859; active = well fitted activation curve with a large enough effect in the signal ratio in the repeat runs, not every such curve was filed as active; the % refers to the signal ratio; also: series mostly up to about 77 µM)
# Outline: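 Fluorescence (ex 405 nm; em 460 and 530 nm) was read 2 h after LiveBLAzer FRET substrate at RT. The preceding compound treatment of overnight-plated SBE-bla HEK293T cells lasted 5 h at 37 C.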
# [5] = target: Thyrotropin-releasing hormone receptor (Homo sapiens) (UniProt P34981); experiment: qHTS assay to identify small molecule antagonists of the thyrotropin-releasing hormone receptor (TRHR) signaling pathway (AID 1346877; active = well fitted inhibition curve with a large enough effect in the repeat runs, not every such curve was filed as active; also: series mostly up to about 51 µM)
# Outline: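 Calcium signal in dye-loaded TRHR/HEK293 cells; compounds added 5 min before TRH (1 nM final); fluorescence monitored 3 min at 1 s steps.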
# [6] = target: Thyrotropin-releasing hormone receptor (Homo sapiens) (UniProt P34981); experiment: qHTS assay to identify small molecule agonists of the thyrotropin-releasing hormone receptor (TRHR) signaling pathway (AID 1346891; calls by dose curve; also: series mostly up to about 58 µM)
# Outline: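 Agonist-mode intracellular calcium readout: kinetic fluorescence over 3 min at 1 s intervals after compound addition to TRHR-HEK293 cells (18 h seeded, 2 h dye-loaded at 37 C). Fifteen concentrations, triplicates.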
# [7] = Human pregnane X receptor (PXR) small molecule agonists, qHTS cell viability counter screen (AID 1346977); also: nearly all actives have a fitted effect of over 50% in size; also: potency is read from the fitted curve at half-maximal effect
# Outline: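 Same-well viability read: CellTiter-Fluor added after 23 hr compound exposure, fluorescence measured 1 hr later. Cells were PXR-Luc HepG2 seeded at 2,000/well in 5% charcoal-stripped FBS medium, rested 5 hr before dosing at 37 C.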
# [8] = Caspase-3/7 induction in CHO-K1 cells by small molecules, qHTS cell viability counter screen (AID 1346979); also: nearly all actives have a fitted effect of over 35% in size; also: potency is read from the fitted curve at half-maximal effect
# Outline: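 Cytotoxicity counter screen: CellTiter-Fluor added to compound-treated wild-type CHO-K1 cells at 16 h (37C, 5% CO2), fluorescence measured 1 h later; same wells as caspase-3/7 measurement.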
# [9] = Caspase-3/7 induction in CHO-K1 cells by small molecules, qHTS assay (AID 1346980); also: nearly all actives have a fitted effect of over 15% in size; also: potency is read from the fitted curve at half-maximal effect
# Outline: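 Luminescent Caspase-Glo 3/7 read (30min, room temperature) quantified apoptosis induction. Cells were wild-type CHO-K1, treated with compound for 17hr at 37 C and 5% CO2.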
# [10] = Caspase-3/7 induction in HepG2 cells by small molecules, qHTS cell viability counter screen (AID 1346981); also: nearly all actives have a fitted effect of over 30% in size; also: potency is read from the fitted curve at half-maximal effect
# Outline: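 After a 5-hr attachment period at 37 C and 5% CO2, wild-type HepG2 cells received compounds in DMSO. Sixteen hours later CellTiter-Fluor was dispensed and the fluorescent signal quantified after a further hour.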
# [11] = target: Nuclear receptor subfamily 1 group I member 2 (Homo sapiens) (UniProt O75469); experiment: Human pregnane X receptor (PXR) small molecule agonists, qHTS assay (AID 1346982); also: nearly all actives have a fitted effect of over 35% in size; also: potency is read from the fitted curve at half-maximal effect
# Outline: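 Tox21 qHTS; PXR-Luc HepG2; compounds pinned from DMSO; 24 hr, 37 C; ONE-Glo luciferase detection, 30 min room temperature.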
# [12] = target: Acetylcholinesterase (Homo sapiens) (UniProt P22303); experiment: Acetylcholinesterase (AChE) small molecule antagonists: colormetric cell-based qHTS assay (AID 1347395; calls by dose curve; also: nearly all actives have a fitted effect of over 30% in size; also: potency is read from the fitted curve at half-maximal effect)
# Outline: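 Colorimetric readout: DTNB quantifies thiocholine from acetylthiocholine hydrolysed by endogenous AChE of SH-SY5Y cells (2,000/well, plated overnight). Compound pretreatment 30 min, substrate incubation 90 min, both 37 C.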
# [13] = target: Acetylcholinesterase (Homo sapiens) (UniProt P22303); experiment: Acetylcholinesterase (AChE) small molecule antagonists: enzyme-based qHTS assay (AID 1347397; calls by dose curve; also: nearly all actives have a fitted effect of over 55% in size); settings: Potency: AChE enzyme activity inhibition; outcome: AChE enzyme activity inhibition
# Outline: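 Colorimetric DTNB readout of acetylthiocholine hydrolysis, 10 min at room temperature, after 30 min room-temperature exposure of 50 mU/mL recombinant human enzyme to compound; DMSO vehicle control.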
# [14] = target: Acetylcholinesterase (Homo sapiens) (UniProt P22303); experiment: Acetylcholinesterase (AChE) small molecule antagonists: fluorescence cell-based qHTS assay (AID 1347398; calls by dose curve; also: nearly all actives have a fitted effect of over 50% in size; also: potency is read from the fitted curve at half-maximal effect); settings: Potency: AChE activity; outcome: AChE activity
# Outline: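 Cellular AChE activity read as thiocholine from acetylthiocholine hydrolysis, detected by Thiolite Green fluorescence at 490/520 nm after 40 min at room temperature. Compounds were pre-incubated 30 min at 37 C on adherent SH-SY5Y cells.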
# [15] = qHTS assay to identify small molecule agonists of the progesterone receptor (PR) signaling pathway - cell viability counter screen (AID 1346799; calls by dose curve; also: nearly all actives have a fitted effect of over 45% in size; also: potency is read from the fitted curve at half-maximal effect)
# Outline: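 Cytotoxicity measured by CellTiter-Glo luminescence (30 min, RT) in the same wells as the PR beta-lactamase agonist read. Those HEK293T cells had 16 h compound treatment at 37 C in 2% charcoal-stripped FBS medium.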
# [16] = qHTS assay to identify small molecule antagonists of the TGF-beta/Smad signaling pathway - cell viability counter screen (AID 1346824); also: nearly all actives have a fitted effect of over 50% in size; also: potency is read from the fitted curve at half-maximal effect
# Outline: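 Cytotoxicity counter-screen run in the same wells as the beta-lactamase Smad reporter read: CellTiter-Glo luminescence after 30 min at room temperature. HEK 293T SBE-bla cells had 5 hr compound exposure at 37 C with TGF-beta1 (0.25 ng/mL stock).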
# [17] = Caspase-3/7 induction in HepG2 cells by small molecules, qHTS assay (AID 1346978); also: nearly all actives have a fitted effect of over 15% in size; also: potency is read from the fitted curve at half-maximal effect
# Outline: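 Caspase-3/7 induction was measured by Caspase-Glo 3/7 luminescence (30 min, room temperature) after a 17 hr compound exposure of wild-type HepG2 cells seeded at 2,000 per well and pre-incubated 5 hr.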
# [18] = target: Nuclear receptor subfamily 1 group I member 2 (Rattus norvegicus) (UniProt Q9R1A7); experiment: Rat pregnane X receptor (rPXR) activation by small molecules, qHTS assay (AID 1346983); settings: rPXR luciferase reporter cells, One-Glo luminescence, 24 h; stronger effect = higher value; also: nearly all actives have a fitted effect of over 20% in size
# Outline: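 Luminescent readout (One-Glo luciferase, 30 min room temperature) followed 24 hr compound treatment at 37 C of rPXR cells plated 2,000 per well and preincubated 5hr; qHTS format with compounds delivered in DMSO.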
# [19] = target: Nuclear receptor subfamily 1 group I member 2 (Homo sapiens) (UniProt O75469); experiment: CYP3A4 induction through human pregnane X receptor (PXR) by small molecules, qHTS assay (AID 1346984); also: nearly all actives have a fitted effect of over 40% in size
# Outline: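 Cells (DPX-2; HepG2 with PXR element plus CYP3A4-promoter luciferase) settled 5hr, then were treated 24hr at 37C. A 3hr, 3uM-final Luciferin-IPA step preceded luminescence measurement with One-Glo.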
# [20] = target: Nuclear receptor subfamily 1 group I member 2 (Homo sapiens) (UniProt O75469); experiment: Human pregnane X receptor (PXR) activation by small molecules, qHTS assay (AID 1346985); also: potency is read from the fitted curve at half-maximal effect; nearly all actives have a fitted effect of over 40% in size
# Outline: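 DPX-2 cells (HepG2 co-transfected with a PXR response element and a CYP3A4-promoter luciferase construct) were seeded at 2,000 per well, rested 5 hr at 37C, then exposed to DMSO-dissolved compounds for 24 hr. Activation was read as luciferase luminescence.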
# Nuclear receptor subfamily 1 group I member 2 (Rattus norvegicus), sequence (Q9R1A7 whole entry, looked up): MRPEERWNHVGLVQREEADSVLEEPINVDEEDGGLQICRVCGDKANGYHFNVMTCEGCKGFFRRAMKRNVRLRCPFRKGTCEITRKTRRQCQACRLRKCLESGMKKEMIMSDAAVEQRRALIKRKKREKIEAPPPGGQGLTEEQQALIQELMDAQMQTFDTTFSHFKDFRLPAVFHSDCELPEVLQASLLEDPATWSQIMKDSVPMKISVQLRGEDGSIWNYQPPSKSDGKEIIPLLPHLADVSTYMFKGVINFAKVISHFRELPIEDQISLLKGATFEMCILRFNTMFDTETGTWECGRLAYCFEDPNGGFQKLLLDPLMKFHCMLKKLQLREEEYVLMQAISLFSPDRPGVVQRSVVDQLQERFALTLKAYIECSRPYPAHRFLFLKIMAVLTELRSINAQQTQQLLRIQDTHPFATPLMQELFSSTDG
# Nuclear receptor subfamily 1 group I member 2 (Homo sapiens), sequence (O75469 whole entry, looked up): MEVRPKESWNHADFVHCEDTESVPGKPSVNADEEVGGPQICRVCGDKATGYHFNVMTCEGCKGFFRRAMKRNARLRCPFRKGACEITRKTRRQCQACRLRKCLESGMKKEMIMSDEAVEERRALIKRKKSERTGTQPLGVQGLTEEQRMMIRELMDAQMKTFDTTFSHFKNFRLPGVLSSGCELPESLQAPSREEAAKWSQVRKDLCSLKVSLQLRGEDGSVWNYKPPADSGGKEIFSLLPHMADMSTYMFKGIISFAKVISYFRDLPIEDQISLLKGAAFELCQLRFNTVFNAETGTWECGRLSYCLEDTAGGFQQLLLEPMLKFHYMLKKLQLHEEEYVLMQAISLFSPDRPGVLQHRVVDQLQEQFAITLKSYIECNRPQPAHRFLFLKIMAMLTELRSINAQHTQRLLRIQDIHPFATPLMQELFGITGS
# Acetylcholinesterase (Homo sapiens), sequence (P22303 whole entry, looked up): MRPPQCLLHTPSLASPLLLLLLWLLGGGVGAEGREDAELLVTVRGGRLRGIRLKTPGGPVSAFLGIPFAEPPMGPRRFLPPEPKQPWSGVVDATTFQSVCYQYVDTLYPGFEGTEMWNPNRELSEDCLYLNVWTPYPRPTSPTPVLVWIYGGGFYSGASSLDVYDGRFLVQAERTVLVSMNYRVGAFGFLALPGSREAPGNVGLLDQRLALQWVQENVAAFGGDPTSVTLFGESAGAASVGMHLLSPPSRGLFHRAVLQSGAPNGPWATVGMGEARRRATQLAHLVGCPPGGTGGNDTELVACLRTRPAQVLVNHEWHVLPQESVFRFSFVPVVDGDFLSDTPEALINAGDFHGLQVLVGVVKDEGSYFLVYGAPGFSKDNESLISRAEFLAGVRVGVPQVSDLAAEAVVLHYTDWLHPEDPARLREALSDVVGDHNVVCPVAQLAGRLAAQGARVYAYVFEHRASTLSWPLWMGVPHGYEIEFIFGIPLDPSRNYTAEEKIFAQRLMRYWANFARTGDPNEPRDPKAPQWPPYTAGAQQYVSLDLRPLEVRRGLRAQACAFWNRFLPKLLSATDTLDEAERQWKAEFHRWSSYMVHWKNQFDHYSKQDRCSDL
# Thyrotropin-releasing hormone receptor (Homo sapiens), sequence (P34981 whole entry, looked up): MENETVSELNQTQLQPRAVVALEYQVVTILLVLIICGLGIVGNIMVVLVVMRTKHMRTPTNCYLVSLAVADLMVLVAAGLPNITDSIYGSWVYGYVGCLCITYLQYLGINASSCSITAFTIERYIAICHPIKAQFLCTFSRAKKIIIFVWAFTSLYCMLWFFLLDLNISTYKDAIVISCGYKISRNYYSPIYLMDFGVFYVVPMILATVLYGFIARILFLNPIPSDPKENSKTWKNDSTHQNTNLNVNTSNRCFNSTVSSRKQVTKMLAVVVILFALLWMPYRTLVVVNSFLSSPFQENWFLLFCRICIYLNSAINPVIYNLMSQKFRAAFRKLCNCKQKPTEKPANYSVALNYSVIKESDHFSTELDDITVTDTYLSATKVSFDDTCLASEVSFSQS
# Progesterone receptor (Homo sapiens), sequence (P06401 whole entry, looked up): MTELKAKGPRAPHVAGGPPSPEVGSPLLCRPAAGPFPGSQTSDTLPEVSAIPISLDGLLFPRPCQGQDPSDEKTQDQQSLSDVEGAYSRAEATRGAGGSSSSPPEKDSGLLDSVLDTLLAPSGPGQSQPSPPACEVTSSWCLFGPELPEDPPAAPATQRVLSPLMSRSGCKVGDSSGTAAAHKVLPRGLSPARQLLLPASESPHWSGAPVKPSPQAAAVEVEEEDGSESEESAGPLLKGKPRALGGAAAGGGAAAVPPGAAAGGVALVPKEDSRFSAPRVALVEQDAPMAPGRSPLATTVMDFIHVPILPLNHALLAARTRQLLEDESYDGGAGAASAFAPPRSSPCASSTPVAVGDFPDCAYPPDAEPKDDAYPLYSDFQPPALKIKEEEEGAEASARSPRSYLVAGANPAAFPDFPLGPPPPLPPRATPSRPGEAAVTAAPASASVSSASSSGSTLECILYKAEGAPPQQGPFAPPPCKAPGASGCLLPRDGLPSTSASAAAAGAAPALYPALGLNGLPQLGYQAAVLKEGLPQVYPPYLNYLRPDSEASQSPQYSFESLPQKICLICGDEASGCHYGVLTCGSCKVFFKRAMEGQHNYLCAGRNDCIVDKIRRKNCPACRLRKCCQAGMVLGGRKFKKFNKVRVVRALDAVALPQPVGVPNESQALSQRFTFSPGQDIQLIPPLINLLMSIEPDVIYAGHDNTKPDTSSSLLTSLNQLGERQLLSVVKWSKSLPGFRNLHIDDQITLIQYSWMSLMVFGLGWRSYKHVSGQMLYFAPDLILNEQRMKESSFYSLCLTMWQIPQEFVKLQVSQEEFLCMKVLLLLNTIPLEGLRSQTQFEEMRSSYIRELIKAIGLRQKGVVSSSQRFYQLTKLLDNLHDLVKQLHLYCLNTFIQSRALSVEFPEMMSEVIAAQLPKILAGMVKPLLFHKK
Structure (SMILES),Potency [1],Potency [2],Potency [3],outcome [4],Potency [5],outcome [6],Potency [7],Potency [8],Potency [9],Potency [10],Potency [11],Potency [12],Potency [13],Potency [14],Potency [15],Potency [16],Potency [17],max activation [18],outcome [19],Potency [20]
CCC(=O)O[C@@H]1C=C2CCC3C(CCC4(C)C3CC[C@@H]4OC(=O)CC)C2CC1 (stereo partly drawn),inactive,inactive,inactive,inactive,inactive,inactive,inactive,inactive,inactive,inactive,inactive,inactive,inactive,inactive,,,,,,
C[C@@H]1C[C@@H]([C@H](O)CC2CC(=O)NC(=O)C2)C(=O)[C@@H](C)C1,,inactive,inactive,inactive,inactive,inactive,342 nM (active) and 1.22 µM (active) and 1.19 µM (active),24.2 nM (active) and 68.6 nM (active) and 188 nM (active),inactive,,,,,,inactive,inactive,inactive,,,
[Cl-].[Cl-].[Hg+2],,4.83 µM (active) and 2.43 µM (active),54.7 µM (active) and 54.9 µM (active),inactive,,,7.08 µM (active) and 6.11 µM (active),483 nM (active) and 2.43 µM (active),,27.2 µM (active) and 54.5 µM (active),,,,,5.42 µM (active) and 2.17 µM (active),24.4 µM (active) and 54.9 µM (active),inactive,-4.43% (inactive),,
COc1ccc(C(=O)c2c(C)n(CCN3CCOCC3)c3ccccc23)cc1,,,inactive,inactive,inactive,inactive,inactive,,inactive,,9.44 µM (active),inactive,inactive,inactive,,inactive,inactive,9.34% (inactive),inactive,14.1 µM (active)
Nc1ccccc1C(=O)OCC(O)CO (stereo not drawn),,inactive,inactive,inactive,inactive,inactive,inactive,inactive,,inactive,,inactive,inactive,inactive,inactive,,inactive,,,
CCCSP(=S)(OCC)Oc1ccc(SC)cc1 (stereo not drawn),,inactive,inactive,inactive,,,inactive,inactive,inactive,,17.2 µM (active),inactive,inactive,inactive,inactive,,,,,
CCOC(=O)c1cn2nc(OP(=S)(OCC)OCC)cc2nc1C,,,inactive,,,,inactive,,inactive,inactive,,35.6 µM (active),,39.9 µM (active),,inactive,inactive,,,
COC1=CC(=O)O[C@@H](/C=C/c2ccc3c(c2)OCO3)C1,,inactive,inactive,inactive,,inactive,inactive,inactive,inactive,,,inactive,inactive,inactive,,inactive,inactive,,,
CC(C)[C@@H](C(=O)O[C@@H](C#N)c1cccc(Oc2ccccc2)c1)c1ccc(Cl)cc1,,inactive,inactive,inactive,,,inactive,27.7 µM (active),inactive,inactive,5.53 µM (active) and 9.69 µM (active),inactive,inactive,inactive,,,inactive,,,
CON(C)C(=O)Nc1ccc(Cl)cc1,,,inactive,inactive,,,inactive,inactive,inactive,,48.6 µM (active),inactive,inactive,inactive,inactive,inactive,inactive,,,
CC(C)C1(C)N=C(c2ncccc2C(=O)O)NC1=O (stereo not drawn),,,inactive,inactive,inactive,inactive,inactive,inactive,inactive,inactive,inactive,inactive,inactive,inactive,inactive,inactive,inactive,,,
C=CCOC(=O)C(C)(C)OC(=O)c1cc(-n2c(=O)cc(C(F)(F)F)n(C)c2=O)ccc1Cl,,inactive,inactive,inactive,,inactive,inactive,,inactive,inactive,4.24 µM (active),inactive,inactive,inactive,inactive,,inactive,,,
CC(C)(C)CC(C)(C)c1ccc(O)cc1,,54.5 µM (active),43.6 µM (active) and inactive,inactive,,inactive,54.5 µM (active),50 µM (active),51.4 µM (active),61.1 µM (active),19.3 µM (active) and inactive,39.9 µM (active) and inactive,inactive,31.7 µM (active) and inactive,48.6 µM (active),,51.4 µM (active),,,
COC(=O)C1(O)c2ccccc2-c2ccccc21,,,inactive,inactive,inactive,inactive,inactive,inactive,inactive,inactive,,inactive,inactive,inactive,inactive,inactive,inactive,,,
C[C@]12C=CC3=C4CCC(=O)C=C4CC[C@H]3[C@@H]1CC[C@@H]2O,,,inactive,inactive,inactive,inactive,inactive,60.7 µM (active) and 46.1 µM (active),inactive,inactive,,inactive,inactive,inactive,,inactive,inactive,,,
NNCCO,,inactive,inactive,inactive,,,inactive,inactive,,inactive,,inactive,inactive,inactive,,inactive,inactive,,,
O=S(=O)(c1ccccc1)c1ccccc1,,,inactive,inactive,,inactive,inactive,inactive,inactive,inactive,inactive,inactive,inactive,inactive,,inactive,inactive,,,
C#C[C@]1(O)CC[C@H]2[C@@H]3CCC4=CC(=O)CCC4=C3C=C[C@@]21CC,,,inactive,,inactive,inactive,inactive,26.6 µM (active),inactive,,,inactive,inactive,,,inactive,inactive,-15.2% (inactive),,
Nc1ccccc1C(=O)OCCc1ccccc1,,inactive,inactive,inactive,inactive,inactive,inactive,inactive,,inactive,,inactive,inactive,inactive,inactive,,inactive,,,
O=C([O-])c1ccccn1.O=C([O-])c1ccccn1.O=C([O-])c1ccccn1.[Cr+3],,inactive,inactive,inactive,,,inactive,inactive,inactive,,inactive,inactive,inactive,inactive,inactive,,inactive,,,
Cc1ncc(C[n+]2csc(CCO)c2C)c(N)n1,,inactive,inactive,inactive,inactive,inactive,inactive,inactive,inactive,,,,,,,inactive,inactive,,,
O=C(O)CCCOc1ccc(Cl)cc1Cl,,,inactive,,,,inactive,inactive,,inactive,,,,,,inactive,inactive,,,
